In PubChem BioAssay AID720519 (National Center for Advancing Translational Sciences (NCATS), 2013) one finds Potency data, which are given here for 38 molecules.

Results filed as inconclusive are left out. Entries that show only a call come without a potency. Active and inactive are the calls of the source. The call rests on the fitted dose curve; in most records, active means well fitted activation curve with a large enough effect; inconclusive means small, poorly fitted or top-dose-only effect; inactive means flat fitted curve, though single readings scatter.

A short description of the experiment: qHTS for Inhibitors of Cell Surface uPA Generation: Confirmatory Assay for Cherry-picked Compounds. The conditions noted are these: cell surface uPA activity generation, qHTS confirmation; series mostly up to 115 µM. The essentials: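 RAW 264.7 cells at 4000/well, incubated overnight, then treated with compounds. After 24 h at 37 C, viability was read by ATPlite luminescence. An increase in signal indicates blocked uPA-dependent LF entry.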
Background: Quantitative high-throughput screening tests each substance at several concentrations.
Consider `COc1ccc(NC(=O)Nc2nnc(N3CCCCC3C)s2)cc1OC` (stereo not drawn), for which the Potency result was “inactive”.

As to `CC1=C(C(=O)OCc2ccccc2)C(c2cccc([N+](=O)[O-])c2)NC(=O)N1` (stereo not drawn), the Potency entry was “inactive”.

Turning to `Cc1cc(NC(=O)COc2cccc([N+](=O)[O-])c2)no1`, the Potency entry was “inactive”.

`COc1ccc(N2CCN(S(=O)(=O)c3ccc4c(c3)NC(=O)CS4)CC2)cc1`: the Potency entry was “inactive”.

With `CCN(CC)S(=O)(=O)c1cc(NC(=O)COC(=O)C2CCC2)ccc1C`, the Potency result was “inactive”.

Regarding `CCc1ccccc1N1C(=O)CC(Sc2nccc(C)n2)C1=O` (stereo not drawn), the Potency entry is “inactive”.

`COc1ccc2c(c1)c1nnc(SCC(=O)Nc3ccccc3F)nc1n2C`: the Potency result was “inactive”.

Turning to `O=c1[nH]c(SCc2cccc(Cl)c2)nc2ccccc12`, the Potency result was “inactive”.

As for `CCOc1ccc(OCC)c(NC(=O)c2ccc(CNc3c(N4CCCC4)c(=O)c3=O)cc2)c1`, the Potency entry was “inactive”.

Take `CCO[C@H]1OC(C(=O)N2CCCCCCC2)=C[C@@H](c2ccc(C(F)(F)F)cc2)[C@@H]1CCCO`: the Potency result was “inactive”.

On to `COc1ccc(S(=O)(=O)N2CCN(Cc3ccccc3)CC2)c(C)c1`, for which the Potency entry was “inactive”.

Take `Cc1ccc(NC2CCCN(C(=O)Cc3nonc3C)C2)cc1C` (stereo not drawn): the Potency entry is “inactive”.

On to `O=[N+]([O-])c1ccc(-c2cn3c(n2)SCC3)cc1`, for which the Potency result is “inactive”.

With `CCCN1CCN(CC(=O)Nc2nncs2)CC1`, the Potency result was “inactive”.

On to `NC(=O)C1CCN(C(=O)c2cccc3ccccc23)CC1`, for which the Potency entry was “inactive”.

For `CCC(C)Sc1nnc(NS(=O)(=O)Cc2ccccc2)s1` (stereo not drawn), the Potency result is “inactive”.

With `CCN(C(=O)c1c(C)noc1C)c1c(N)n(Cc2ccccc2)c(=O)[nH]c1=O`, the Potency result was “inactive”.

`Cc1ccc2sc(NNC(=O)c3ccc4c(c3)OCCO4)nc2c1C`: the Potency result is “inactive”.

As for `COC(=O)C1=CN(Cc2ccc(F)cc2)C=C(C(=O)OC)C1c1ccc(O)c(OC)c1`, the Potency result is “inactive”.

Turning to `CC(C)(O)C#Cc1ccc(C(=O)N2CCCC(CCC(=O)NCc3ccccc3F)C2)cc1` (stereo not drawn), the Potency entry is “inactive”.

On to `C[C@@]12C(=O)N(CC3CCCO3)CC(=O)N1[C@H]1c3cc(Cl)ccc3OC[C@@H]1[C@@H]2c1ccccc1` (stereo partly drawn), for which the Potency entry is “inactive”.

`Cc1nn2c(=O)cc(CSc3nc4ccccc4[nH]3)nc2s1`: the Potency entry is “inactive”.

On to `Cc1ccc(C(=O)COc2cc(O)c3c(=O)cc(-c4ccccc4)oc3c2)cc1`, for which the Potency entry is “inactive”.

In the case of `CCc1nnc(NC(=O)CSc2nnnn2-c2cccc(C(C)=O)c2)s1`, the Potency result is “inactive”.

On to `CC(=O)[C@@]1(O)[C@H](C)CC2C3CC=C4CC(OP(=O)(O)O)CC[C@]4(C)C3CC[C@@]21C` (stereo partly drawn), for which the Potency entry is “inactive”.

As to `Cc1nc(NC(=O)COC(=O)CCc2ccccc2)c(Cl)cc1Cl`, the Potency result was “inactive”.

`CCCC1=NN(C(=O)Cc2ccc(OC)cc2)C(O)(C(F)(F)F)C1` (stereo not drawn): the Potency result was “inactive”.

With `CCCNC(=O)COc1coc(CN2CCN(c3ccccc3OC)CC2)cc1=O`, the Potency result was “inactive”.

Take `CC1Cc2nc(SCC(=O)N3CCCC3)n(C)c(=O)c2S1` (stereo not drawn): the Potency result is “inactive”.

With `COC(/C=C/Nc1ccc(Cl)cc1)=C(C#N)C#N`, the Potency entry is “inactive”.

For the molecule `O=C(COC(=O)c1cccc([N+](=O)[O-])c1)NNC(=O)c1cccs1`, the Potency entry was “inactive”.

In the case of `CCN(C(=O)CSc1ncnc2sccc12)c1c(N)n(Cc2ccccc2)c(=O)[nH]c1=O`, the Potency entry is “inactive”.

`O=C(Cc1ccc(Cl)cc1)NC(=S)Nc1ccccc1O`: the Potency result is “inactive”.

Turning to `NC(=O)CC[C@H](NC(=O)c1ccc(F)cc1)C(=O)OCC(=O)Nc1c(F)c(F)c(F)c(F)c1F`, the Potency result is “inactive”.

With `Cc1noc(C)c1COc1ccc(C(=O)N2CCN(S(=O)(=O)c3ccc(Cl)cc3)CC2)cc1`, the Potency result is “inactive”.

As for `Cc1ccccc1C(=O)Nc1ccccc1N1CCCCC1`, the Potency entry was “inactive”.

As for `COc1ccc2cc(CCNC(=O)c3ccc4c(c3)OCO4)c(=O)[nH]c2c1`, the Potency result is “inactive”.

Turning to `Cc1ccc(S(=O)(=O)N2CCC(C(=O)OC(C)C(=O)NC3CCCCC3C)CC2)cc1` (stereo not drawn), the Potency result is “inactive”.
